The structures appear in SMILES notation. Hit rate of the full screen: of about 290,000 compounds, about 370 (0.13%) were called active. The entries come from a sample that favours actives as a whole. Entries with a potency or affinity are not part of this list. Unmarked numbers belong to inactive results.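 Rule for the calls: active = spots per cell inhibited over 60%, with over 100 cells counted and total cytoplasm intensity under 500,000; inconclusive = wells with under 100 cells, flagged as likely toxic; inactive = the rest.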

The target of this assay is G-protein coupled receptor 55 (Homo sapiens) (UniProt Q9Y2T6). Kind of assay: inhibition of LPI-stimulated GPR55 beta-arrestin translocation – imaging, U2OS, beta-arrestin-GFP, LPI agonist, primary screen (AID 2013).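 Note: U2OS cells stably carrying GPR55 and arrestin-GFP stimulated by 5 µM LPI near EC80; imaged beta-arrestin-GFP aggregate spots per cell after agonist stimulation; plate controls were LPI-stimulated DMSO wells for no effect and DMSO wells without LPI for full effect.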 Conditions: LPI antagonism, at 10 µM, hits give high values.
G-protein coupled receptor 55 (Homo sapiens), sequence (Q9Y2T6 whole entry, looked up): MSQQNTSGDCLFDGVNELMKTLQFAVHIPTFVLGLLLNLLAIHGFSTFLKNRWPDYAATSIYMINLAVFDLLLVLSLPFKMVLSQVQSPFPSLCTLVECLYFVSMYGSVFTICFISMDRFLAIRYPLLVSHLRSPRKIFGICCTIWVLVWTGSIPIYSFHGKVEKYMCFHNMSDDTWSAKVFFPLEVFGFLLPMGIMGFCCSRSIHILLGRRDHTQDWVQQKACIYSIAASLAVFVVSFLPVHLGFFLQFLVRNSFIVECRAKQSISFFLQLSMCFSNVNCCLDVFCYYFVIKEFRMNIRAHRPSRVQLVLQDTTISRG
What is called inhibition is the relative decrease from the control value, in per cent. Turning to `Cc1ccc(NC(=O)CSc2nnc3n2CCCCC3)cc1`, the inhibition is 4.6%. `Cc1onc(-c2ccc(Cl)cc2Cl)c1C(=O)/C=C/N(C)C`: the inhibition was 3.5%.

For `CN(c1ccccc1)S(=O)(=O)c1ccc(NC(=O)C2CCCCC2C(=O)O)cc1` (stereo not given), the inhibition is 45.5%. For `O=C(c1ccccc1[N+](=O)[O-])N1CCN(Cc2ccc3c(c2)OCO3)CC1` the value was 0.2%; for `Cc1sc(NC(=O)c2cc(-c3ccc(Cl)cc3)nc3ccccc23)c(C(N)=O)c1C`, 28.7%. In the case of `COc1cc2nc(SCC(N)=O)n(CCC3=CCCCC3)c(=O)c2cc1OC`, the inhibition was -6.5%. Take `CC(C)N(C(=O)CSc1nc2ccccc2n1Cc1ccccc1)C(C)C`: the inhibition is 2%. Regarding `Cc1ccc(N2C(=O)CSC23C(=O)Nc2ccccc23)cc1` (stereo not given), the inhibition was 17.5%. Consider `CCOC(=O)c1cc2c(=O)n3ccccc3nc2n(Cc2ccccc2Cl)c1=N`, for which the inhibition is 38.5%.

Consider `COC(=O)c1sc(NC(=O)c2c(F)cccc2F)c(C#N)c1C`, for which the inhibition is -4.7%. Take `CCS(=O)(=O)c1ccc(-c2csc(-c3ccccc3Cl)n2)c(Cl)c1Cl`: the inhibition was -11.1%.

`CCOC(=O)c1c(CN(C)C)n(-c2ccccc2)c2cc(Br)c(OC)cc12`: the inhibition was -15.4%. Regarding `Cn1nc(-c2ccccn2)nc2c(=O)n(C)c(=O)nc1-2`, the inhibition was 45.9%. As for `CC(C)(C)c1ccc(CN2C(=O)CSC2=O)cc1`, the inhibition is -2.7%.

With `Cc1ccc(N2C(=O)CC(N(CCc3ccccc3)C(=S)Nc3ccc(N(C)C)cc3)C2=O)cc1` (stereo not given), the inhibition is 0.8%. As for `Cc1cccn2c(=O)c(/C=C(\C#N)S(=O)(=O)c3ccccc3)c(N3CCN(Cc4ccccc4)CC3)nc12`, the inhibition is 22.8%.

In the case of `COc1ccc(/C=C(\C#N)C(=O)NC(C)c2ccccc2)cc1O` (stereo not given), the inhibition was 4.5%.

For `CCOC(=O)c1c(CSC(=N)N)n(-c2ccc(Br)cc2)c2cc(Br)c(OC(C)=O)cc12`, the inhibition was 89.3% (active). On to `Cc1ccc(/C=N/NC(=O)c2nnn(-c3nonc3N)c2C(C)C)s1`, for which the inhibition is 4%. On to `COC(=O)C1C(C(=O)OC)C1(c1ccccc1)c1ccccc1` (stereo not given), for which the inhibition was 5.7%. In the case of `O=C(CNC(=S)N(Cc1ccc(F)cc1)C1CCCCC1)NCCN1CCOCC1`, the inhibition is 12.3%.

Consider `Cc1cc(Nc2ccc(Cl)cc2)nc(NCc2ccccc2)n1`, for which the inhibition is 13.1%.

`COC(=O)C1=C(C)N(Cc2ccccc2)C(=S)N[C@H]1c1cccc(F)c1`: the inhibition was 18.7%. For `CC(=O)Nc1ccc(S(=O)(=O)NCCC(=O)N2CCc3ccccc32)cc1` the value was 2.8%. The same measure for `Cc1ccccc1NC(=O)CSc1nc2ccccc2o1`: -27.6%; for `CN(C)S(=O)(=O)NCCNC(=O)c1cc(OCC(F)(F)F)ccc1OCC(F)(F)F`: -3.8%; for `Cc1cc(C(=O)NN)c(C)o1`: 1%. On to `CCN1C(=S)N[C@@H](c2cccc(F)c2)C(C(=O)OC)=C1C`, for which the inhibition was 4.1%. In the case of `CCOC(=O)C(C)(C)NS(=O)(=O)c1ccc(Cl)c([N+](=O)[O-])c1`, the inhibition was 6.3%. Turning to `Cc1ccc(Cc2cnc(N3C(=N)SC(C)C3=O)s2)cc1` (stereo not given), the inhibition is 16.2%. As to `COc1ccc(-c2nn(-c3ccccc3)cc2/C=C2/SC(=S)N(CCC(=O)O)C2=O)cc1`, the inhibition is 2.4%. Regarding `COc1ccc(OCc2nnc(SCC(=O)Nc3ccccc3F)o2)cc1`, the inhibition is -6.5%. `Cc1cc(C)c(C(=O)CN2C(=O)NC3(CCC(C)CC3)C2=O)cc1C` (stereo not given): the inhibition was 0.1%.

Consider `Cc1ccc(-n2c(C)csc2=N)cc1`, for which the inhibition is 6.4%. `CCCCOC(=O)CSC(=S)N(C)Cc1cccs1`: the inhibition is -12.9%. For `CCc1noc(C)c1C(=O)N1CC(C)OC(C)C1` (stereo not given) the value was 22%.

Turning to `C1CCC(C23CC4CC(CC(C4)C2)C3)NC1` (stereo not given), the inhibition was -4.6%. For `Cc1[nH]c2ccccc2c1[C@H]1[C@@H](CC#N)C1(C)C`, the inhibition is 30.6%.

With `CCn1nc([N+](=O)[O-])c2c(-c3nc4ccccc4o3)c(N)n(CCCOC)c2c1=O`, the inhibition was 98.4% (active).

`O=C(NC1CCCCC1)C(c1ccco1)N(C(=O)C(F)(F)F)C1CC1` (stereo not given): the inhibition was -2.5%. Turning to `COc1ccc(-c2csc(Nc3cccc(C)n3)n2)cc1C`, the inhibition is 13.8%. In the case of `CCOc1ccc(-n2nc3c(=O)[nH]nc(C)c3c2C)cc1`, the inhibition is 7.8%. With `COC(=O)C1=C(C)NC(=O)CC1c1cccc(Cl)c1Cl` (stereo not given), the inhibition is 10%. For the molecule `Cc1ccc2cccc(Oc3ncnc4scc(-c5ccccc5)c34)c2n1`, the inhibition is 77.9% (active).

As to `O=S(=O)(/N=C/N1CCOCC1)c1ccc(Cl)cc1`, the inhibition is 8.2%.

Consider `COc1ccc(S(=O)(=O)Nc2ccc(S(=O)(=O)Nc3ccc(F)cc3)cc2)cc1C`, for which the inhibition was 17.8%. For the molecule `CN(c1ccccc1)c1ccc(/C=c2\s/c(=C(/C#N)C(=O)C(C)(C)C)n(Cc3ccco3)c2=O)cc1`, the inhibition was 74% (active). As to `COCCNC(=O)c1cccc2c1-c1ccccc1C2=O`, the inhibition is 4%. As to `CC(=O)c1c(O)cc(O)cc1CC(=O)O`, the inhibition is 14.6%. Consider `Cc1ccc(C)c(NC(=O)c2ccccc2O)c1`, for which the inhibition is 10.8%. On to `O=C(CN(C(=O)CCC(=O)Nc1nccs1)c1ccc(F)cc1)NCC1CCCO1` (stereo not given), for which the inhibition is 15%. Consider `COC(=O)c1sc(NC(=O)/C=C/c2ccc(C)cc2)nc1C`, for which the inhibition was 16.9%.

`CC(=O)c1ccc(NC(=O)CCc2c(C)nn(-c3ccc(N4CCOCC4)nn3)c2C)cc1`: the inhibition was 4.4%. The same measure for `O=C(NCc1ccccn1)c1ccc(Cl)c(S(=O)(=O)N2CCCCCC2)c1`: 21.3%.

Turning to `CCOc1ccc(C2(C)CC(=O)N(C)C2=O)cc1` (stereo not given), the inhibition was 5.8%. For `Cc1cc2nc(-c3ccc[nH]c3=O)n(Cc3cccc(F)c3)c2cc1C`, the inhibition is 8.3%. As for `N#C/C(=C\c1ccccc1Br)C(=O)NC1CC1`, the inhibition is -17.2%. For `COCCCNC(=O)c1ccccc1-c1cc(C)no1`, the inhibition was -3.6%. For `S=C(Nc1cccc(Cl)c1)Nc1ccccc1Oc1ccccc1`, the inhibition was 8.7%. As for `O=C(CCCn1c(=S)[nH]c2ccc(Br)cc2c1=O)N1CCN(c2ccccn2)CC1`, the inhibition is 60.6% (active). Regarding `COc1ccc(C2c3sc(=O)[nH]c3SC3C4CCC(C4)C23)cc1OC` (stereo not given), the inhibition was 4.6%. Regarding `CC1=NOC(=O)/C1=C/c1ccc(-c2ccc(Cl)cc2)o1`, the inhibition was 7.3%. `COC(=O)c1cccc(NC(=O)CSc2nc3cccnc3n2C)c1`: the inhibition was 16.9%.

As for `COc1ccc(C(=O)NC(Oc2ccccc2)C(Cl)(Cl)Cl)cc1` (stereo not given), the inhibition was -6.6%.

Turning to `COc1ccc(N2C(=O)CSC23C(=O)N2c4c(cccc43)C(C)=CC2(C)C)cc1` (stereo not given), the inhibition is -6.8%. For `N=c1n(CC(=O)c2ccc([N+](=O)[O-])cc2)c2ccccc2n1Cc1ccccc1` the value was 64.5% (active). On to `O=C(CSc1ccccc1C(=O)N1CCCCC1)NCC1CCCCC1`, for which the inhibition is 15.6%. The same measure for `CC(C)(C)OC(=O)CC12CCCCC1NC(=O)O2` (stereo not given): -7.6%; for `COc1ccc(-n2cc3c(-c4cccc(Br)c4)nnc(C)c3n2)cc1`: 45.1%; for `CCOC(=O)/C(C#N)=C/c1cn(CCC(=O)O)nc1-c1cccc(Br)c1`: 1.6%. As for `Nn1c(CSc2nc3ccccc3o2)nnc1CSc1nc2ccccc2o1`, the inhibition is 2.1%. On to `CCS(=O)(=O)Nc1ccc(Cc2ccncc2)cc1`, for which the inhibition was -1.6%. The same measure for `CN(C)c1ccc(/C=C/c2ccc3ccccc3[n+]2C)cc1`: 5.6%; for `CC(=O)Nc1cccc(C(=O)OCC(=O)c2ccccc2Cl)c1`: -0.6%; for `Cc1ccc(/C=C2/N=C(c3ccccc3)NNC2=O)cc1`: -5.1%. Regarding `OCCNc1cnc2ccccc2n1`, the inhibition is 12.6%. As to `CC(C)(C)OC(=O)[C@H](Cc1ccccc1)NC(=O)c1nc[nH]c1C(=O)N1CCN(C(=O)OC(C)(C)C)CC1`, the inhibition was 4.7%. As to `Cc1ccc(OCC(O)Cn2c3ccccc3c3ccccc32)cc1` (stereo not given), the inhibition is 6.3%.

As to `CC1CCN(CCc2nc3cc(NS(=O)(=O)c4ccccc4)ccc3n2C)CC1`, the inhibition was -11.2%. As to `Cc1c(C(=O)NCc2ccc3c(c2)OCO3)sc2nc(-c3ccc(F)cc3)cn12`, the inhibition was 11.5%. For `Cc1oc(-c2cccc(Cl)c2)nc1CS(=O)(=O)CC(=O)NCCN1CCOCC1` the value was -0.5%; for `Cc1nc2ccccc2nc1OCc1cccc([N+](=O)[O-])c1`, 6.2%; for `S=C(Nc1ccccc1Oc1ccccc1)Nc1cccc(Cl)c1Cl`, -5.2%.

As for `Cc1ccc(NC(=O)COc2nsnc2N2CCOCC2)cc1Cl`, the inhibition was -2.9%. Take `COCCN(CCOC)C(=S)Nc1ccccc1`: the inhibition is 12.7%. Regarding `Cc1cc(NC(=O)c2ccc([N+](=O)[O-])cc2)n(CCC#N)n1`, the inhibition was 4.7%.

Turning to `N=C1SCC(=O)N1c1ncc(Cc2cccc(Cl)c2)s1`, the inhibition is 98.9% (active). In the case of `O=C(CN(c1ccc(Cl)cc1)S(=O)(=O)c1ccc(Cl)c([N+](=O)[O-])c1)NCCc1ccc(F)cc1`, the inhibition is 7.2%. In the case of `O=S(=O)(Nc1ccc(Cc2ccncc2)cc1)c1ccc(Br)cc1`, the inhibition is 2.9%. `CCCCCCOc1ccc(OCC(O)CN2C(=O)NC(C)(C)C2=O)cc1` (stereo not given): the inhibition was -5.4%. As for `NC(=O)c1cc(-c2ccccc2)nc(N2CCCCCC2)n1`, the inhibition was -8.5%.

Turning to `O=C(N/N=C/c1ccc(OC(=O)c2ccccc2Cl)cc1)c1cc(O)cc(O)c1`, the inhibition is 4.4%. With `CCOC(=O)CCNC(=O)N1CCCC(N(C)CCc2ccc(OC)c(OC)c2)C1` (stereo not given), the inhibition was 6.3%.

Regarding `N=c1n(Cc2ccccc2)c2ccccc2n1CC(O)COc1ccccc1` (stereo not given), the inhibition was 50.2%. For the molecule `N#Cc1c(N)nc2c(c1-c1ccccc1)CCC2`, the inhibition is -2.3%.

The record behind these values is PubChem BioAssay AID2013 (Sanford-Burnham Center for Chemical Genomics, 2009).
